Inconclusive results are not listed. The source made the active and inactive calls. The call rests on the fitted dose curve; in most records, active means well fitted curve in the direction sought with a large enough effect; inconclusive means small, poorly fitted or top-dose-only effect, or another doubt; inactive means no such curve, though single readings can be large; an effect the other way counts as inactive or inconclusive.
Experiments:
[1] = target: ATP-dependent 6-phosphofructokinase (Trypanosoma brucei brucei) (UniProt O15648); assay: qHTS Assay to Find Inhibitors of T. brucei phosphofructokinase: hit validation (AID 492961);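 further: luminescence reports ADP formed as PFK phosphorylates fructose-6-phosphate with ATP; on the % scale 0 is the no-effect control and ±100 the full control effect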
Procedure, shortened: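 ADP-Glo luminescence read-out of ADP formed by 1.25 nM PFK from 0.1 mM ATP and 0.5 mM F6P (TEA pH 8.0, 45 min, RT). Compounds titrated; activity normalized to no-enzyme and full-enzyme controls.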

[2] = qHTS profiling for inhibitors of Plasmodium falciparum proliferation (AID 504749);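 further: 0% = DMSO vehicle and full inhibition = artemisinin control; nearly all actives have a fitted effect of over 60% in size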; conditions: P. falciparum in erythrocytes, SYBR Green DNA, 72 h, at 28.7 µM (top of the series)
Procedure, shortened: (§1)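 Three-day growth assay of blood-stage parasites in erythrocytes (0.3% parasitemia, 2.5% hematocrit) at 37 C, 5% CO2, quantified by SYBR Green DNA staining after overnight detergent lysis.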

3D7 = assay: as above; conditions: P. falciparum in erythrocytes, SYBR Green DNA, 72 h; series mostly up to 28.7 µM
Procedure, shortened: as §1

AA1029 = assay: as above; conditions: P. falciparum in erythrocytes, SYBR Green DNA, 72 h; series mostly up to 28.7 µM
Procedure, shortened: as §1

AS120 = assay: as above; conditions: P. falciparum in erythrocytes, SYBR Green DNA, 72 h; series mostly up to 28.7 µM
Procedure, shortened: as §1

ATS189 = assay: as above; conditions: P. falciparum in erythrocytes, SYBR Green DNA, 72 h; series mostly up to 28.7 µM
Procedure, shortened: as §1

C2A = assay: as above; conditions: P. falciparum in erythrocytes, SYBR Green DNA, 72 h; series mostly up to 28.7 µM
Procedure, shortened: as §1

CP185 = assay: as above; conditions: P. falciparum in erythrocytes, SYBR Green DNA, 72 h; series mostly up to 28.7 µM
Procedure, shortened: as §1

CP191 = assay: as above; conditions: P. falciparum in erythrocytes, SYBR Green DNA, 72 h; series mostly up to 28.7 µM
Procedure, shortened: as §1

CP192 = assay: as above; conditions: P. falciparum in erythrocytes, SYBR Green DNA, 72 h; series mostly up to 28.7 µM
Procedure, shortened: as §1

CP194 = assay: as above; conditions: P. falciparum in erythrocytes, SYBR Green DNA, 72 h; series mostly up to 28.7 µM
Procedure, shortened: as §1

CP211 = assay: as above; conditions: P. falciparum in erythrocytes, SYBR Green DNA, 72 h; series mostly up to 28.7 µM
Procedure, shortened: as §1

CP217 = assay: as above; conditions: P. falciparum in erythrocytes, SYBR Green DNA, 72 h; series mostly up to 28.7 µM
Procedure, shortened: as §1

CP237 = assay: as above; conditions: P. falciparum in erythrocytes, SYBR Green DNA, 72 h; series mostly up to 28.7 µM
Procedure, shortened: as §1

CP238 = assay: as above; conditions: P. falciparum in erythrocytes, SYBR Green DNA, 72 h; series mostly up to 28.7 µM
Procedure, shortened: as §1

CP247 = assay: as above; conditions: P. falciparum in erythrocytes, SYBR Green DNA, 72 h; series mostly up to 28.7 µM
Procedure, shortened: as §1

CP252 = assay: as above; conditions: P. falciparum in erythrocytes, SYBR Green DNA, 72 h; series mostly up to 28.7 µM
Procedure, shortened: as §1

CP286 = assay: as above; conditions: P. falciparum in erythrocytes, SYBR Green DNA, 72 h; series mostly up to 28.7 µM
Procedure, shortened: as §1

Dd2 = assay: as above; conditions: P. falciparum in erythrocytes, SYBR Green DNA, 72 h; series mostly up to 28.7 µM
Procedure, shortened: as §1

P94_40 = assay: as above; conditions: P. falciparum in erythrocytes, SYBR Green DNA, 72 h; series mostly up to 28.7 µM
Procedure, shortened: as §1

Chain of ATP-dependent 6-phosphofructokinase (Trypanosoma brucei brucei) (O15648 whole entry, looked up): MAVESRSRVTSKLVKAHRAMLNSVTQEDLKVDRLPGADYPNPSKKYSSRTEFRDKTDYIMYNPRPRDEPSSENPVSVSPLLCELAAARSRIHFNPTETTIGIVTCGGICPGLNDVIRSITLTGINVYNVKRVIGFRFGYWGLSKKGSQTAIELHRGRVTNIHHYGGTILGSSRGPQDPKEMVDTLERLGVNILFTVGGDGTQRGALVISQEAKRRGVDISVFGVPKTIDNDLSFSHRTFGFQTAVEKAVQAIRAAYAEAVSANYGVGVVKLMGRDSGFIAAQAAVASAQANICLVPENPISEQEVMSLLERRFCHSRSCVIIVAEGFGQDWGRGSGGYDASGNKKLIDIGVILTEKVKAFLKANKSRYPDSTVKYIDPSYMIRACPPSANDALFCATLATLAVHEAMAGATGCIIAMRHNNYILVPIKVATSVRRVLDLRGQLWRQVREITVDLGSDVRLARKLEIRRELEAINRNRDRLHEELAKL

O=C1CC[C@H](C(=O)N[C@@H]2C[C@H]2c2ccccc2)N1
inactive: Potency [1] | activity, negative = inhibition ([2]; parasite line A) 10.5% | activity, negative = inhibition ([2]; parasite line B) 18.1% | Potency (3D7) | Potency (AA1029) | Potency (AS120) | Potency (ATS189) | Potency (C2A) | Potency (CP185) | Potency (CP191) | Potency (CP192) | Potency (CP194) | Potency (CP211) | Potency (CP217) | Potency (CP237) | Potency (CP238) | Potency (CP247) | Potency (CP252) | Potency (CP286) | Potency (Dd2) | Potency (P94_40)

O=c1[nH]c(=O)n(C2C[C@H](O)[C@@H](CO)O2)cc1C(F)(F)F (stereo partly specified)
inactive: Potency [1] | activity, negative = inhibition ([2]; parasite line A) -3.45% | activity, negative = inhibition ([2]; parasite line B) -4.14% | Potency (3D7) | Potency (AA1029) | Potency (AS120) | Potency (ATS189) | Potency (C2A) | Potency (CP185) | Potency (CP191) | Potency (CP192) | Potency (CP194) | Potency (CP211) | Potency (CP217) | Potency (CP237) | Potency (CP238) | Potency (CP247) | Potency (CP252) | Potency (CP286) | Potency (Dd2) | Potency (P94_40)

CNC(=O)C(N)CSC(C)C1=C(C)c2cc3[n-]c(cc4nc(cc5[n-]c(cc1n2)c(C)c5CCC(=O)O)C(CCC(=O)O)=C4C)c(C)c3C(C)SCC(N)C(=O)NC.[Fe+2] (stereo unspecified)
inactive: Potency [1] | activity, negative = inhibition ([2]; parasite line A) 8.98% | activity, negative = inhibition ([2]; parasite line B) -1.36% | Potency (3D7) | Potency (AA1029) | Potency (AS120) | Potency (ATS189) | Potency (C2A) | Potency (CP185) | Potency (CP191) | Potency (CP192) | Potency (CP194) | Potency (CP211) | Potency (CP217) | Potency (CP237) | Potency (CP238) | Potency (CP247) | Potency (CP252) | Potency (CP286) | Potency (Dd2) | Potency (P94_40)

CC1OC(OCC2OC(Oc3c(-c4ccc(OCCO)c(OCCO)c4)oc4cc(OCCO)cc(O)c4c3=O)C(O)C(O)C2O)[C@@H](O)C(O)C1O (stereo partly specified)
inactive: Potency [1] | activity, negative = inhibition ([2]; parasite line A) -11% | activity, negative = inhibition ([2]; parasite line B) 4.27% | Potency (3D7) | Potency (AA1029) | Potency (AS120) | Potency (ATS189) | Potency (C2A) | Potency (CP185) | Potency (CP191) | Potency (CP192) | Potency (CP194) | Potency (CP211) | Potency (CP217) | Potency (CP237) | Potency (CP238) | Potency (CP247) | Potency (CP252) | Potency (CP286) | Potency (Dd2) | Potency (P94_40)

CCCCCCCCCCCC(=O)OCC(O)C1OCC(O)C1O (stereo unspecified)
inactive: Potency [1] | activity, negative = inhibition ([2]; parasite line A) -2.73% | activity, negative = inhibition ([2]; parasite line B) 8.41% | Potency (3D7) | Potency (AA1029) | Potency (AS120) | Potency (ATS189) | Potency (C2A) | Potency (CP185) | Potency (CP191) | Potency (CP192) | Potency (CP194) | Potency (CP211) | Potency (CP217) | Potency (CP237) | Potency (CP238) | Potency (CP247) | Potency (CP252) | Potency (CP286) | Potency (Dd2) | Potency (P94_40)

CC(=O)NC1[C@H](O)C[C@@](O)(C(=O)O)O[C@H]1[C@H](O)[C@H](O)CO (stereo partly specified)
inactive: Potency [1] | activity, negative = inhibition ([2]; parasite line A) 5.53% | activity, negative = inhibition ([2]; parasite line B) -8.73% | Potency (3D7) | Potency (AA1029) | Potency (AS120) | Potency (ATS189) | Potency (C2A) | Potency (CP185) | Potency (CP191) | Potency (CP192) | Potency (CP194) | Potency (CP211) | Potency (CP217) | Potency (CP237) | Potency (CP238) | Potency (CP247) | Potency (CP252) | Potency (CP286) | Potency (Dd2) | Potency (P94_40)

CCN1CCN(C(=O)NC(C(=O)NC2C(=O)N3C(C(=O)O)=C(CSc4nnnn4C)CSC23)c2ccc(O)cc2)C(=O)C1=O (stereo unspecified)
inactive: Potency [1] | activity, negative = inhibition ([2]; parasite line A) 1.12% | activity, negative = inhibition ([2]; parasite line B) -9.29% | Potency (3D7) | Potency (AA1029) | Potency (AS120) | Potency (ATS189) | Potency (C2A) | Potency (CP185) | Potency (CP191) | Potency (CP192) | Potency (CP194) | Potency (CP211) | Potency (CP217) | Potency (CP237) | Potency (CP238) | Potency (CP247) | Potency (CP252) | Potency (CP286) | Potency (Dd2) | Potency (P94_40)

O=C1NC(=O)C2C3C=CC(C3)C12 (stereo unspecified)
inactive: Potency [1] | activity, negative = inhibition ([2]; parasite line A) 8.3% | activity, negative = inhibition ([2]; parasite line B) 20.1% | Potency (3D7) | Potency (AA1029) | Potency (AS120) | Potency (ATS189) | Potency (C2A) | Potency (CP185) | Potency (CP191) | Potency (CP192) | Potency (CP194) | Potency (CP211) | Potency (CP217) | Potency (CP237) | Potency (CP238) | Potency (CP247) | Potency (CP252) | Potency (CP286) | Potency (Dd2) | Potency (P94_40)

OC[C@@H]1O[C@](CO)(O[C@H]2O[C@H](CO)[C@@H](O)[C@H](O)[C@H]2O)[C@H](O)[C@H]1O
inactive: Potency [1] | activity, negative = inhibition ([2]; parasite line A) -1.62% | activity, negative = inhibition ([2]; parasite line B) 7.05% | Potency (3D7) | Potency (AA1029) | Potency (AS120) | Potency (ATS189) | Potency (C2A) | Potency (CP185) | Potency (CP191) | Potency (CP192) | Potency (CP194) | Potency (CP211) | Potency (CP217) | Potency (CP237) | Potency (CP238) | Potency (CP247) | Potency (CP252) | Potency (CP286) | Potency (Dd2) | Potency (P94_40)

OCC1O[C@H](Oc2ccc(O)cc2)C(O)C(O)C1O (stereo partly specified)
inactive: Potency [1] | activity, negative = inhibition ([2]; parasite line A) -4.75% | activity, negative = inhibition ([2]; parasite line B) 1.5% | Potency (3D7) | Potency (AA1029) | Potency (AS120) | Potency (ATS189) | Potency (C2A) | Potency (CP185) | Potency (CP191) | Potency (CP192) | Potency (CP194) | Potency (CP211) | Potency (CP217) | Potency (CP237) | Potency (CP238) | Potency (CP247) | Potency (CP252) | Potency (CP286) | Potency (Dd2) | Potency (P94_40)

CC1(C)SC2C(NC(=O)C(C(=O)O)c3ccccc3)C(=O)N2C1C(=O)O (stereo unspecified)
inactive: Potency [1] | activity, negative = inhibition ([2]; parasite line A) 5.75% | activity, negative = inhibition ([2]; parasite line B) 2.54% | Potency (3D7) | Potency (AA1029) | Potency (AS120) | Potency (ATS189) | Potency (C2A) | Potency (CP185) | Potency (CP191) | Potency (CP192) | Potency (CP194) | Potency (CP211) | Potency (CP217) | Potency (CP237) | Potency (CP238) | Potency (CP247) | Potency (CP252) | Potency (CP286) | Potency (Dd2) | Potency (P94_40)

— PubChem BioAssay (NCATS)
